Compound activity deposited in PubChem BioAssay by National Center for Advancing Translational Sciences (NCATS).
VACV mCherry inh: qHTS for Stage-Specific Inhibitors of Vaccinia Orthopoxvirus: mCherry Reporter Primary qHTS | Vaccinia virus mCherry reporter infection, fluorescence | Potency, µM (highest dose often 36.5 µM), hits mostly inhibitors | 310,000 compounds, 0.63% hits; calls by dose curve; tested in A549 cells; further: nearly all actives have a fitted effect of over 35% in size
HCV inh: qHTS Assay for Inhibitors of Hepatitis C Virus (HCV); 340,000 compounds, 3.4% hits; Potency, µM (top dose mostly 41.8 µM), most hits filed as inhibitors; Huh7.5.1 HCVcc-Cre infection, luciferase reporter, 44 h; active means well fitted inhibition curve with a large enough effect; inconclusive means small, poorly fitted or top-dose-only effect, or another doubt; inactive means no such curve, though single readings can be large or run the other way
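1,000 cells/well; 4 h culture; + compound; + HCVcc-Cre (~0.5 moi); 44 h; luciferase substrate, RT 15 min; read 15 sec.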
FMDV inh: High Throughput Screening for Foot and Mouth Disease Virus Antivirals; FMDV antiviral cell-based qHTS; Potency, µM (titrated, usually from 57.9 µM), actives largely listed as inhibitors; 410,000 compounds, 1.2% hits; AID 1159524, 2015; calls by dose curve; tested in HEK293T cells; further: read-out not given here; nearly all actives have a fitted effect of over 45% in size
HCMV antiviral: qHTS Assay for inhibitors of the human cytomegalovirus (HCMV). HFF cells, HCMV-luciferase reporter, 72 h; stronger effect = lower value. activity change, negative = inhibition, % at 57.5 µM. AID 1259415, 2018. 410,000 compounds, 4.5% hits; in the data active means activity change below about -60%; inconclusive means no clear call, values can overlap the other calls; inactive means above about -39%
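Compounds were evaluated in HFFs infected with an HCMV luciferase reporter virus (MOI 1 PFU/cell). Luciferase in lysates collected 72 h post infection served as the replication measure.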
VACV Venus inh: qHTS for Stage-Specific Inhibitors of Vaccinia Orthopoxvirus: Venus Reporter Primary qHTS. AID 720580, 2013. 330,000 compounds, 0.46% hits. Vaccinia virus Venus reporter expression, fluorescence. Potency, µM (titrated, usually from 36.5 µM), usual class: inhibitors; calls by dose curve; tested in A549 cells; further: nearly all actives have a fitted effect of over 30% in size
Large screens that a line does not name were inactive. Only some compounds are listed: those with a hit (about 7.3% of all), similar ones and a draw of the others.

COc1ccc(C(=O)c2sc3nc(C)cc(-c4cccs4)c3c2N)cc1OC	VACV mCherry inh inconclusive, HCV inh inconclusive, FMDV inh inconclusive, HCMV antiviral -61
CCn1nc(C)c(NC(=O)c2cnn3c(C(F)F)cc(-c4ccccc4)nc23)c1C	HCV inh 14µM, FMDV inh inconclusive, HCMV antiviral inconclusive
CNC(=O)N(O)C1N(/N=C/c2ccc(C)cc2)C(=S)SC1(C)C (stereo unspecified)	none (no result: VACV mCherry inh, VACV Venus inh)
CCCCOc1ccc(C(=O)Nc2cccc(-c3nc4cccnc4s3)c2)cc1	VACV mCherry inh inconclusive, FMDV inh inconclusive, VACV Venus inh inconclusive (no result: HCV inh)
CCCc1nc2oc3c(NCCOCCO)ncnc3c2c2c1COC(C)(C)C2	FMDV inh inconclusive, HCMV antiviral -102 (no result: VACV mCherry inh, VACV Venus inh)
CC(C)[C@H]1COCCS(=O)(=O)N1Cc1ccccc1F	VACV mCherry inh inconclusive, VACV Venus inh 1µM
COC(=O)[C@@]1(Cc2ccc(F)cc2)[C@H]2c3cc(C(=O)N(C)C)n(CCF)c3C[C@H]2CN1C(=O)c1ccccc1	none (no result: HCV inh)
C[C@H](CO)N1C[C@H](C)[C@@H](CN(C)Cc2ccc(-c3ccccc3)cc2)Oc2c(NC(=O)c3ccncc3)cccc2C1=O	HCV inh 10µM, VACV Venus inh inconclusive
CCc1nc(N2CCN(C(=O)c3ccco3)CC2)c(C#N)c2c1COC(C)(C)C2	VACV mCherry inh inconclusive, HCV inh 22µM
c1ccc(CN2CCN(c3nc4ccccc4c4ccccc34)CC2)cc1	HCV inh inconclusive, HCMV antiviral inconclusive (no result: VACV mCherry inh)
CCC[C@H]1[C@@H](NS(=O)(=O)c2c(C)cc(C)cc2C)CC[C@@]23CCCN2C(=O)CCC[C@@H]13	none (no result: VACV mCherry inh, HCV inh, FMDV inh, VACV Venus inh)
COc1ccc(CNC(=O)c2oc3c(c2C)-c2nn(Cc4ccc(Cl)cc4)cc2CC3)cc1	FMDV inh inconclusive, VACV Venus inh inconclusive (no result: HCV inh)
Cc1cc(NC(=O)CCC(=O)N(c2ccccc2)C(C(=O)NC2CCCCC2)c2cccs2)no1 (stereo unspecified)	HCMV antiviral -65 (no result: VACV mCherry inh)
COc1ccc(NC2=C(c3ccccc3)C(=O)c3ccccc32)cc1Cl	none (no result: HCV inh)
Cc1noc(C)c1C(=O)NCc1ccccc1F	HCMV antiviral -68.9
COc1ccc(-c2nc3ccc(Cl)cn3c2NC2CCCCC2)cc1SC1CCCCC1	VACV mCherry inh inconclusive
CCc1cc(C)cc(OCCNC(=O)c2cncc(Br)c2)c1	HCV inh 10µM, VACV Venus inh inconclusive (no result: VACV mCherry inh)
CC(C)CC(=O)Nc1c(C(=O)N2CCN(c3ccccc3F)CC2)oc2ccccc12	none (no result: HCV inh)
CC(=O)N1CCc2cc(S(=O)(=O)NCCC(=O)NCCc3ccc(Cl)cc3)ccc21	HCV inh inconclusive, FMDV inh inconclusive, HCMV antiviral -75 (no result: VACV mCherry inh, VACV Venus inh)
CN1CCN(c2ccc(NC(=O)c3ccc(C(F)(F)F)cc3)cn2)CC1	HCV inh 11µM, FMDV inh inconclusive
COc1cc(OC)c(/C=C/c2ccncn2)c(OC)c1	none (no result: HCV inh, FMDV inh, HCMV antiviral)
O=C(CN1C(=O)COc2ccc(S(=O)(=O)N3CCCCCC3)cc21)N1CCN(c2ccc(Cl)cc2)CC1	none (no result: HCV inh)
Cn1c(NC(=O)c2ccccc2NC(=O)C(C)(C)C)nc2ccccc21	VACV mCherry inh inconclusive, HCV inh 7.1µM, VACV Venus inh inconclusive
Cc1cccc(NC(=O)c2ccc3snnc3c2)c1C	none (no result: HCV inh)
O=C(Nc1ccc(N2CCC(N3CCCCC3)CC2)c(C(=O)O)c1)c1ccccc1	none (no result: HCV inh)
CC(C)(C)c1nc(NC(=O)Nc2ccccc2)sc1Br	HCV inh inconclusive, FMDV inh inconclusive, HCMV antiviral -97.3 (no result: VACV mCherry inh, VACV Venus inh)
CC1CCN(CCCOc2ccc(Br)cc2Cl)CC1	none
Cc1cccc(CSc2ncc(Cl)c(C(=O)Nc3nnc(C)s3)n2)c1	none (no result: HCV inh)
O=C1Nc2ccccc2C12OCC(COc1ccc(Cl)cc1)O2 (stereo unspecified)	HCV inh 13µM, FMDV inh inconclusive, VACV Venus inh inconclusive
CCCN(CCC)CCCNC(=O)C1CCN(c2nc3ccc(CC)cc3s2)CC1	HCMV antiviral -101 (no result: HCV inh)
COc1ccc(CNC(=O)CN2C(=O)CSc3ccc(S(=O)(=O)N4CCCC4)cc32)cc1	none (no result: HCV inh)
COC(=O)c1cc2oc3ccccc3c2n1CC(=O)Nc1ccc(OC)c(OC)c1	none (no result: HCV inh)
O=C(NC(=S)Nc1ccccc1N1CCCC1)c1ccc(F)cc1	HCV inh inconclusive
CCN(CC)CCNC(=O)c1ccc(NC(=O)c2cccc(S(=O)(=O)N(C)C3CCCCC3)c2)cc1	HCV inh inconclusive (no result: VACV mCherry inh, VACV Venus inh)
CN1CCCC(CC2Oc3ccccc3Sc3ccccc32)C1 (stereo unspecified)	VACV mCherry inh inconclusive, HCV inh 11µM, HCMV antiviral inconclusive, VACV Venus inh inconclusive
CCCCN(C(=O)c1cc2c(s1)CCCC2)c1c(N)n(CCC)c(=O)[nH]c1=O	none (no result: VACV mCherry inh, VACV Venus inh)
S=Cc1nc2ccccc2[nH]1	none (no result: HCV inh, FMDV inh, HCMV antiviral)
CCOC(=O)C1(Cc2ccc(Cl)cc2)CCN(C(=O)c2sc(C)nc2C)CC1	HCV inh 11µM, FMDV inh 32µM, HCMV antiviral -76 (no result: VACV mCherry inh, VACV Venus inh)
Cc1ncc2c(c1CNC(=O)c1ccc3c(c1)OCO3)CCN(C(=O)c1ccc3ccccc3c1)C2	none (no result: HCV inh, HCMV antiviral)
Cc1ccc(NC(=S)Nc2ccc(OC(F)F)c(Cl)c2)cc1Cl	HCV inh inconclusive, HCMV antiviral -89, VACV Venus inh inconclusive
Cc1cc(C(=O)c2ccc(Cl)cc2)c(NC(=O)CCl)s1	VACV mCherry inh inconclusive, HCV inh inconclusive, FMDV inh 25.1µM
CCC(C)NC(=O)c1ccc(NC(=O)C2=C(C)OCCS2)cc1 (stereo unspecified)	HCMV antiviral -61
CCC1C(=O)NCCN1Cc1ccc2c(c1)CN(Cc1ccc3c(c1)OCCO3)CCO2 (stereo unspecified)	none (no result: HCV inh, HCMV antiviral)
O=c1cc(-c2ccccc2F)oc2ccccc12	HCV inh inconclusive (no result: VACV mCherry inh, VACV Venus inh)
COc1ccc(-c2nnc3ccc(SC(C)C)nn23)cc1OC	VACV mCherry inh inconclusive (no result: HCV inh, FMDV inh, HCMV antiviral)
CC1CC(C)CN(C(=O)COC(=O)c2cc([N+](=O)[O-])ccc2N2CCOCC2)C1 (stereo unspecified)	HCV inh inconclusive
CN(C(=S)NC(=O)/C=C/c1ccc(F)cc1)C1CCCCC1	HCMV antiviral -76
S=C(NCCc1ccccc1)Nc1ccc(Br)cc1	HCMV antiviral -75
Cc1cc(O)cc(O)c1-c1onc(C(F)(F)F)c1-c1cscn1	HCV inh inconclusive, FMDV inh inconclusive, HCMV antiviral -71.4, VACV Venus inh inconclusive (no result: VACV mCherry inh)
CCCCCCOC(=O)C[N+](C)(C)CCOC1CC2CCC1(C)C2(C)C (stereo unspecified)	none (no result: VACV mCherry inh, VACV Venus inh)
CCOC(=O)c1c2c(n(Cc3ccccc3)c1C)C(=O)C(=O)c1ccccc1-2	VACV mCherry inh inconclusive, HCV inh inconclusive, FMDV inh 20µM, VACV Venus inh 4.47µM
CN(C1CCCCC1)S(=O)(=O)c1ccc(NC(=O)C2CCCCC2)cc1	HCV inh 14.1µM (no result: VACV mCherry inh, VACV Venus inh)
FC(F)(F)c1ccc(N2CCN(Cc3ccc4c(c3)OCO4)CC2)nc1	HCMV antiviral -64
[O-][n+]1onc2c1CCc1c-2nn(-c2ccccc2Cl)[n+]1[O-]	VACV mCherry inh 1µM, HCMV antiviral -99.7, VACV Venus inh 1.26µM (no result: FMDV inh)
COc1ccc(-c2noc(N3CCC(C(=O)Nc4ccc(C)c(F)c4)CC3)n2)cc1OC	none (no result: HCV inh)
CN(C)C(=O)c1ccc(-c2cc3onc(-c4ccccc4)c3c(=O)n2C)cc1	HCV inh 3.5µM, VACV Venus inh inconclusive
CC(=O)c1cccc(NC(=O)COc2ccc3oc(=O)cc(C)c3c2)c1	HCV inh 16µM, FMDV inh inconclusive
COc1ccc(Cn2c(CO)cnc2SCc2ccc(C)cc2)cc1	none (no result: HCV inh)
Cn1cc(/C=N/NC(N)=S)c2ccccc21	VACV mCherry inh inconclusive, VACV Venus inh inconclusive
COc1cccc(N2CCN(c3ncnc4c3[nH]c3ccc(F)cc34)CC2C)c1 (stereo unspecified)	HCV inh 1.6µM, FMDV inh 2µM, HCMV antiviral -97, VACV Venus inh 7.1µM (no result: VACV mCherry inh)
COc1ccc(Nc2nccc3[nH]c(-c4ccccc4OC)cc23)cc1	none (no result: VACV mCherry inh, HCV inh, FMDV inh, VACV Venus inh)
